# Screen size: about 96,000 compounds; about 19,000 (20%) were called active.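 The calls were made as follows: active = blocking of liver enzyme CYP2C9 beyond about 50% at 5 µM (limit read from the data); inactive = the rest.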 These entries were drawn from the full list.
# Target: Cytochrome P450 2C9 (Homo sapiens) (UniProt P11712)
# Experiment: blockers of cytochrome P450 2C9 activity – biochemical, luminescence, ADME assay, primary screen (AID 777)
# Settings: CYP2C9 Supersomes, luciferin-H conversion, at 5 µM, hits give high values
# Cytochrome P450 2C9 (Homo sapiens), sequence (P11712 whole entry, looked up): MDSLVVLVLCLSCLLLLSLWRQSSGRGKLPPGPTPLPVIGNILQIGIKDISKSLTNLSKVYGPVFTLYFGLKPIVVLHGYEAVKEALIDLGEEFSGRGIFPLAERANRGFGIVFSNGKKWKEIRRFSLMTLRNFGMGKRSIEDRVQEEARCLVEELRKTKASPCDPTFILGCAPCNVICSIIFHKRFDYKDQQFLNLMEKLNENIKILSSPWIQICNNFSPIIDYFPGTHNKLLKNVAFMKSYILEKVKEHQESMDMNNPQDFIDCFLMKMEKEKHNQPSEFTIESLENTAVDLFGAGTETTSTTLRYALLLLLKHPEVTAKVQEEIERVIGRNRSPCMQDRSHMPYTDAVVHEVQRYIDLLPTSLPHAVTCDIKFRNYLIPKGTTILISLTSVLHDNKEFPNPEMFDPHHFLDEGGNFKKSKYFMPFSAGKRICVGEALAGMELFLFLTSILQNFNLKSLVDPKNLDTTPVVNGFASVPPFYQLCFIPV
row,Structure (SMILES),inhibition
1,O=C(c1ccccc1)C(Cn1cncn1)C(Sc1ccccc1)c1ccccc1 (stereo unspecified),98.5% (active)
2,CCNS(=O)(=O)c1ccc(NC(=O)Nc2cccc(OC)c2)cc1,59.5% (active)
3,COc1cccc(C(=O)Nc2c3c(nn2-c2cccc(C)c2C)CS(=O)(=O)C3)c1OC,-6.7% (inactive)
4,CC(=O)N1CCc2cc(S(=O)(=O)Nc3ccccc3N3CCN(C)CC3)ccc21,2% (inactive)
5,Cc1ccc(C)c2[nH]c(=O)c(CCNC(=O)CC(C)C)cc12,30.9% (inactive)
6,CCCN1C(=O)C(NS(=O)(=O)c2ccc(N)cc2)(C(F)(F)F)C(C(=O)OC)=C1C (stereo unspecified),-3.4% (inactive)
7,CCc1cc(=O)oc2cc(C)cc(OC(C)C(=O)O)c12 (stereo unspecified),-7.1% (inactive)
8,O=C(Nc1cc(=O)[nH]c2ncnn12)c1ccccc1Cl,5.6% (inactive)
9,COC(=O)CN(c1nc(C)c(Cl)c(OC)n1)S(=O)(=O)c1ccc(C)cc1,34.3% (inactive)
10,CC(=O)c1nn(-c2cccc(Br)c2)cc1C(=O)c1cccc2ccccc12,-72% (inactive)
11,CC1(C)C2CCC1(C)C(OC(=O)CCn1ccnc1)C2 (stereo unspecified),95.6% (active)
12,Brc1ccc(C2=CC(c3ccco3)n3ncnc3N2)cc1 (stereo unspecified),3.2% (inactive)
13,O=C(NC1CCCCC1)C1CC(=O)N(CCc2ccccc2)C1 (stereo unspecified),-4.8% (inactive)
14,COCCNC(=O)COc1ccc(C)c(C)c1,-28.7% (inactive)
15,Cc1occc1C(=O)N1CCCc2ccccc21,-1.8% (inactive)
16,O=C(Nc1ccccc1F)c1cc(S(=O)(=O)N2CCCCC2)cs1,75.6% (active)
17,Cc1ccc(CCn2c3c(c4ccccc42)CN(C)CC3)cn1,-27.5% (inactive)
18,O=C(Cn1c(-c2ccccn2)nc2ccccc21)NCCN1CCOCC1,-10.5% (inactive)
19,O=C1CCCCC(=O)c2ccccc2N1,14.5% (inactive)
20,Cc1ccccc1-n1c(C)cc(/C=N/NC(=O)c2ccc(CN3CCOCC3)cc2)c1C,31.2% (inactive)
21,Cc1[nH]n(-c2cccc(Cl)c2)c(=O)c1/C=N/n1c(C)nc2ccccc2c1=O,70.7% (active)

row,Structure (SMILES),inhibition
1,O=C(Nc1nccs1)C1CCN(S(=O)(=O)c2ccc(Cl)c(C(F)(F)F)c2)CC1,-45.5% (inactive)
2,COc1cccc(OCCOc2cccc(/C=N/n3cnnc3)c2)c1,40% (inactive)
3,COc1ccc(CCNS(=O)(=O)c2ccc(C(=O)NCc3ccco3)cc2)cc1OC,71.8% (active)
4,Cc1ccc(SCC(=O)c2cc(C)c(OC(=S)N(C)C)c(C)c2)cc1,58.6% (active)
5,Cn1cc(CCC(=O)NCc2ccc3c(c2)OCO3)c2ccccc21,-124% (inactive)
6,Cc1nnc(NC(=O)Nc2ccc(Cl)c(Cl)c2)s1,48.4% (inactive)
7,Cc1cc(C)c2c(-n3cccc3)c(NC(=O)OCc3ccccc3)sc2n1,13.2% (inactive)
8,CN1CCc2c(sc3c2c(NCc2ccco2)nc2nnnn23)C1,45.7% (inactive)
9,O=S1(=O)CCN(Cc2ccccc2Cl)CC1,13.3% (inactive)
10,N#Cc1c(N)n(CCOC(=O)c2ccc(Cl)cc2)c2nc3ccccc3nc12,14.9% (inactive)
11,Cc1ccc(-c2noc(CSc3nnc(-c4cccs4)n3C)n2)cc1,13% (inactive)
12,Cc1cc(NC(=O)COn2nnc3ccccc32)no1,24.9% (inactive)
13,O=c1[nH]c(CSc2ncc(-c3ccc(F)cc3)n2Cc2ccco2)nc2ccccc12,21.2% (inactive)
14,CCOc1ccc(C(CC(=O)O)NC(=O)COc2ccccc2)cc1 (stereo unspecified),5.2% (inactive)
15,COc1ccc(CCNC(=O)C2CCCN(Cc3nc(-c4cccc(Cl)c4)oc3C)C2)cc1OC (stereo unspecified),58.8% (active)
16,COc1ccc(-n2cnc3cc(NCc4ccco4)ccc32)cc1,32.8% (inactive)
17,O=S(N1CCCCCC1)C12CC3CC(CC(C3)C1)C2 (stereo unspecified),9.9% (inactive)
18,CN(C)/C=C/c1c(C#N)c(=O)ncn1Cc1ccccc1,3.3% (inactive)
19,CC(=O)c1cccc(S(=O)(=O)N2CCC(n3nnc4cc(F)ccc43)CC2)c1,-31% (inactive)
20,CN1CCN(S(=O)(=O)c2ccc(NC(=O)c3ccco3)cc2)CC1,-13.5% (inactive)
21,COCCCNC(=O)Cn1cc(C(=O)C2CC2)c2ccccc21,11.2% (inactive)

row,Structure (SMILES),inhibition
1,CC12CN(Cc3ccccc3)CC(C)(CN(Cc3ccccc3)C1)C2=NO,-1.5% (inactive)
2,CC(C)Cc1oc(C(=O)O)cc1CN,-3.5% (inactive)
3,Cc1ccc(-n2nc3cc(Cl)c(NC(=O)c4ccco4)cc3n2)cc1,15.7% (inactive)
4,CCc1nnc(NC(=O)c2nc3nccc(C)n3n2)s1,1.9% (inactive)
5,Cc1ccc(C)c(NC(=O)CSc2nnc(Cc3cccn3C)n2-c2ccc(F)cc2)c1,19.9% (inactive)
6,COC(=O)CNC(c1ccccc1Cl)c1cc(Br)ccc1NC(=O)CCN1CCOCC1 (stereo unspecified),7.3% (inactive)
7,O=C(Nc1ccc2c(c1)CCC2)c1cccc(S(=O)(=O)N2CCN(c3ccc(F)cc3)CC2)c1,39.9% (inactive)
8,O=C(CSc1nc2ccccc2[nH]1)c1cccs1,29.8% (inactive)
9,CCCCCCc1cc2cc(-c3nnc(-c4ccccc4)o3)c(=O)oc2cc1O,90.8% (active)
10,Cc1onc(-c2c(Cl)cccc2Cl)c1C(=O)c1c[nH]c(C(=O)NC2CC2)c1,7.6% (inactive)
11,COc1ccc(OC)c(Nc2nc(-c3ccc(O)c(O)c3)cs2)c1,24.3% (inactive)
12,COc1ccccc1NC(=O)CN1CCN(S(=O)(=O)c2ccc(Br)cc2)CC1,-0.8% (inactive)
13,COCCOC(=O)C1=C(C)NC(=O)CC1c1cc2c(cc1Br)OCO2 (stereo unspecified),8.2% (inactive)
14,COc1c(C)cccc1C(=O)Nc1cc(Cl)ccc1N1CCOCC1,26.5% (inactive)
15,O=C(NC1CCCCC1)c1cc([N+](=O)[O-])ccc1N1CCOCC1,1.4% (inactive)
16,CCc1ccc2oc(=O)cc(CN3CCCCC3C)c2c1 (stereo unspecified),54.9% (active)
17,O=C(NC(Nc1nc2ccc([N+](=O)[O-])cc2s1)(C(F)(F)F)C(F)(F)F)c1ccccc1,97.4% (active)
18,O=C(c1cc(-c2ccc(O)cc2)on1)N1CCCc2ccccc21,55.3% (active)
19,O=C(CSc1ncccn1)NC(=O)NCc1ccccc1,5.8% (inactive)
